Several values for one entry are separate records, joined by “and”; a condition that tells them apart may be missing. Identical values can stand only once. Records with an inconclusive call do not appear. Activity calls are given as the source filed them. Unless noted, calls come from the whole dose curve; as a rule, active = well fitted curve in the direction sought with a large enough effect; inconclusive = small, poorly fitted or top-dose-only effect, or another doubt; inactive = no such curve, though single readings can be large; an effect the other way counts as inactive or inconclusive.
How the values were obtained:
[1] = High-throughput drug toxicity screening in the BPDCN cell line Cal-1 (AID 1224825; call rule not given here); settings: Cal-1 BPDCN cell viability, qHTS; at 45.8 µM (top of the series) unless noted
In short: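 CellTiter-Glo luminescence after 48 h compound exposure; percent activity scaled with DMSO as 100% and bortezomib (9.2 uM final) as 0%. Cal-1 cells seeded at 500/well in RPMI, 10% FBS, no phenol red.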

[2] = qHTS assay for measurement of the activity of small molecule inhibitors on Zika virus induced Caspase-3 activity in human iPSC derived neural progenitor cells (hNPCs) (AID 1224857); note: % of control where 0% means no effect; nearly all actives have a fitted effect of over 65% in size
In short: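 Human iPSC-derived neural progenitor cells pretreated 1 hr with compounds, then infected with Zika virus (2 FFU/cell) for 6 hours at 37 C. Caspase-3/7 measured by Caspase-Glo luminescence; % inhibition calculated from induction scaled to uninfected (0%) and infected (100%) wells.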

[3] = qHTS assay for measurement of the activity of small molecule inhibitors on Zika virus induced Caspase-3 activity in human astrocytoma cells (AID 1224859);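 note: plate controls were ZIKV-infected untreated cells for no effect and uninfected cells for full effect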
In short: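 SNB-19 astrocytoma cells, 250/well, pretreated 1 h with compounds, then Zika virus at 2 FFU/cell for 6 h at 37 C; Caspase-Glo 3/7 luminescence after 30 min; percent inhibition normalised to uninfected and infected controls.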

[4] = qHTS Screen of the MIPE 4.0 Collection Against Ewings Sarcoma (RDES) (AID 1259252); note: potency is the fitted concentration of half-maximal effect; nearly all actives have a fitted effect of over 35% in size
In short: (§1)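 Viability screen: 48 h incubation at 37C, 95% humidity, 5% CO2 with serially titrated compound, followed by CellTiter-Glo readout.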

[5] = qHTS Screen of the MIPE 4.0 Collection Against Ewings Sarcoma (TC71) (AID 1259253); note: nearly all actives have a fitted effect of over 40% in size; note: potency is the fitted concentration of half-maximal effect
In short: as §1

[6] = qHTS Screen of the MIPE 4.0 Collection Against Ewings Sarcoma (EW8) (AID 1259255); note: nearly all actives have a fitted effect of over 35% in size; note: potency is the fitted concentration of half-maximal effect;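 for viability: 100% = DMSO-treated cells and 0% = medium-only wells without cells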
In short: as §1

[7] = qHTS of pediatric cancer cell lines to identify multiple opportunities for drug repurposing: Primary screen for TC32 cells (AID 1347089); note: nearly all actives have a fitted effect of over 60% in size; note: potency is the fitted concentration of half-maximal effect
In short: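 Luminescent CellTiter-Glo read-out of metabolically active TC32 cells after 48 h compound exposure. Primary: MIPE 11-point, 0.78 nM–46 µM; NPC 8-point, 0.59 nM–46 µM. Confirmatory: 11-point dilutions.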

[8] = qHTS of pediatric cancer cell lines to identify multiple opportunities for drug repurposing: Primary screen for DAOY cells (AID 1347090); note: nearly all actives have a fitted effect of over 55% in size; note: potency is the fitted concentration of half-maximal effect
In short: (§2)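 Viability measured as metabolically active cells via CellTiter-Glo luminescence following 48 hours of compound exposure, 11-point dilutions in confirmatory testing. 500-1,000 cells/well plated 5 hours before dosing; controls were DMSO and 2.3 µM bortezomib.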

[9] = qHTS of pediatric cancer cell lines to identify multiple opportunities for drug repurposing: Primary screen for SJ-GBM2 cells (AID 1347091); note: potency is the fitted concentration of half-maximal effect
In short: as §2

[10] = qHTS of pediatric cancer cell lines to identify multiple opportunities for drug repurposing: Primary screen for A673 cells (AID 1347092); note: nearly all actives have a fitted effect of over 45% in size; note: potency is the fitted concentration of half-maximal effect
In short: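 A673 cells (500-1,000 cells/well in growth media) were pre-incubated 5 h at 37 degrees C, then exposed to compounds for 48 h. Viability was read as CellTiter-Glo luminescence; concentration-response curves came directly from the primary screen.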

[11] = qHTS of pediatric cancer cell lines to identify multiple opportunities for drug repurposing: Primary screen for SK-N-MC cells (AID 1347093); note: potency is the fitted concentration of half-maximal effect
In short: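 Metabolically active cells were quantified by ATP-dependent luminescence (CellTiter-Glo, 15 min at room temperature) following 48 h treatment. Cells had been plated at 500-1,000 per well and settled for 5 h beforehand.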

[12] = qHTS of pediatric cancer cell lines to identify multiple opportunities for drug repurposing: Primary screen for BT-37 cells (AID 1347094); note: potency is the fitted concentration of half-maximal effect
In short: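 Viability was measured as metabolically active cells after 48 hours of treatment, read by CellTiter-Glo luminescence. Compounds were tested at multiple final concentrations, giving concentration-response curves.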

[13] = qHTS Screen of the MIPE 4.0 Collection Against Ewings Sarcoma (TC32) (AID 1259256); note: nearly all actives have a fitted effect of over 45% in size; note: potency is the fitted concentration of half-maximal effect
In short: as §1

[14] = P-glycoprotein substrates identified in KB-8-5-11 adenocarcinoma cell line, qHTS therapeutic library screen (AID 1346987); note: nearly all actives have a fitted effect of over 65% in size; note: potency is the fitted concentration of half-maximal effect
In short: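 Compounds are pinned in dose-response onto KB-8-5-11 cells (500 cells/well, colchicine-free medium) and left 72 h at 37 degree C. CellTiter-Glo luminescence then yields AC50 values.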

[15] = NS1 protein of Zika virus - qHTS assay to identify small molecule inhibitors in human HEK 293 cells (AID 1347053); note: nearly all actives have a fitted effect of over 55% in size; note: potency is the fitted concentration of half-maximal effect;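 for activity change, negative = inhibition: plate controls were infected untreated cells for no effect and uninfected cells for full effect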
In short: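 Readout was TR-FRET using paired anti-NS1 antibodies after 24 h infection of HEK 293 cells with ZIKV MR766 (MOI = 0.5). Compound preceded virus by 1 h; reduced signal reflects lower NS1 expression.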

[16] = P-glycoprotein substrates identified in KB-3-1 adenocarcinoma cell line, qHTS therapeutic library screen (AID 1346986); note: nearly all actives have a fitted effect of over 60% in size;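 note: potency is the fitted concentration of half-maximal effect; potency is for cytotoxicity meaning loss of cell viability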
In short: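 In 1536-well format, 500 cells/well received pinned compound titrations and were incubated 72 h, 5% CO2. Viability was read by CellTiter-Glo; cytotoxic if AC50 < 10 uM and efficacy >50%.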

SMILES	viability (% of control) [1]	Potency [2]	Potency [3]	Potency [4]	Potency [5]	Potency [6]	Potency [7]	Potency [8]	Potency [9]	Potency [10]	Potency [11]	Potency [12]	Potency [13]	Potency [14]	Potency [15]	activity change, negative = inhibition [2]	activity change, negative = inhibition [3]	Potency [16]
CCN(CC)Cc1ccc2cc(COC(=O)Nc3ccc(C(=O)NO)cc3)ccc2c1	4.07%	inactive	inactive	743 nM (active)	662 nM (active)	526 nM (active)	5870 nM (active)	2960 nM (active)	743 nM (active)	1480 nM (active)	833 nM (active)	1930 nM (active)	–	–	–	–	–	–
O=C(NNC(=O)c1ccc(CNS(=O)(=O)c2ccc(F)c(Cl)c2)cc1)c1ccccc1	116%	inactive	inactive	–	inactive	inactive	inactive	inactive	inactive	inactive	inactive	inactive	inactive	inactive	inactive	–	–	–
CC[C@]12C=CCN3CC[C@@]4(c5cc([C@@]6(C(=O)OC)C[C@H]7C[C@@H](C(C)(F)F)CN(Cc8c6[nH]c6ccccc86)C7)c(OC)cc5N(C)[C@H]4[C@@](O)(C(=O)OC)[C@H]1OC(C)=O)[C@@H]32	9.46%	inactive	inactive	–	18.7 nM (active)	5.3 nM (active)	58.7 nM (active)	29.6 nM (active)	1 nM (active)	–	3 nM (active)	–	inactive	743 nM (active)	7430 nM (active)	–	–	–
CCC(C=C[C@@H]1OC(=O)C=C[C@H]1C)=C[C@H](C)CC=CC(C)=C[C@@H](C)C(=O)[C@@H](C)[C@H](O)[C@@H](C)CC(C)=CC(=O)O	5.92% [at 1.72 µM]	–	–	–	22 nM (active)	15.6 nM (active)	77.7 nM (active)	78.2 nM (active)	–	24.7 nM (active)	24.7 nM (active)	10.2 nM (active)	13.9 nM (active)	–	124 nM (active)	14.9% [at 1.73 µM] (inactive)	5.61% [at 1.73 µM] (inactive)	–
NC(=O)c1ncn([C@@H]2O[C@H](CO)[C@@H](O)[C@@H]2O)c1O	102%	inactive	inactive	–	inactive	inactive	inactive	inactive	inactive	–	inactive	inactive	inactive	inactive	inactive	–	–	–
COc1cccc2c1C(=O)c1c(O)c3c(c(O)c1C2=O)C[C@@](O)(C(=O)CO)C[C@H]3O[C@H]1C[C@H](N)[C@H](O)[C@H](C)O1	4.57%	inactive	inactive	187 nM (active)	74.3 nM (active)	26.4 nM (active)	930 nM (active)	935 nM (active)	52.6 nM (active)	–	105 nM (active)	122 nM (active)	–	–	–	–	–	–
C[C@H](O)[C@@H]1C(=O)N2C(C(=O)O)=C(S[C@@H]3CN[C@H](CNS(N)(=O)=O)C3)[C@@H](C)[C@@H]12	112%	inactive	inactive	–	inactive	inactive	inactive	inactive	inactive	inactive	–	inactive	inactive	inactive	inactive	–	–	inactive
N#Cc1c(NC(=O)c2cccc3ccccc23)sc2c1CCCC2	9.83%	inactive	inactive	–	526 nM (active)	469 nM (active)	1040 nM (active)	296 nM (active)	332 nM (active)	235 nM (active)	235 nM (active)	1090 nM (active)	235 nM (active)	418 nM (active) and 291 nM (active)	–	–	–	366 nM (active)
CCOC(=O)C=C[C@H](C[C@@H]1CCNC1=O)NC(=O)[C@@H](CC(=O)[C@@H](NC(=O)c1cc(C)on1)C(C)C)Cc1ccc(F)cc1	107%	inactive	inactive	–	inactive	inactive	inactive	inactive	inactive	inactive	–	inactive	inactive	inactive	inactive	–	–	–
CC(C)c1cnn2c(NCc3ccccc3)cc(NCCCCCCN)nc12	3.93%	inactive	inactive	–	4690 nM (active)	18700 nM (active)	inactive	–	–	5900 nM (active)	662 nM (active)	24300 nM (active)	13200 nM (active)	–	–	–	–	–
CC1(C)CC(O)CC(C)(C)N1[O]	102%	inactive	inactive	–	inactive	inactive	inactive	inactive	–	inactive	inactive	inactive	inactive	inactive	inactive	–	–	–
CN(C)CC(=O)N1CCC(c2ccc(NC(=O)c3ncc(C#N)[nH]3)c(C3=CCCCC3)c2)CC1	28.6%	inactive	inactive	–	16600 nM (active)	18700 nM (active)	inactive	–	18700 nM (active)	18700 nM (active)	1660 nM (active)	–	20900 nM (active)	inactive	–	–	–	–
C=CC(=O)Nc1cccc(Nc2nc(NC3CCC(N(C)C)CC3)nc3c2ncn3C(C)C)c1 (stereo unspecified)	2.19%	inactive	–	14.8 nM (active)	469 nM (active)	526 nM (active)	1470 nM (active)	–	235 nM (active)	11.8 nM (active)	4.2 nM (active)	96.8 nM (active)	418 nM (active)	–	11800 nM (active)	–	–	–
